Screening data as filed in PubChem BioAssay.
An excerpt weighted towards active compounds, which were near 3.9% of everything screened.
HT1080 IDH1KD tx = qHTS for induction of synthetic lethality in tumor cells producing 2HG: qHTS for the HT-1080-IDH1KD cell line; HT-1080 IDH1 knockdown viability, ATP luminescence, 48 h; Potency, µM (doses to about 46.1 µM), for inactives: top-dose activity, negative = toxicity, most hits filed as cytotoxic; actives 2% (n = 360,000);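 further: 0% = DMSO wells and -100% = cell-free medium wells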
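CellTiter-Glo luminescence after 48 h compound exposure at 37 degrees C of IDH1-knockdown HT-1080 cells in 5% FBS RPMI. %Activity scaled between DMSO wells and cell-free media wells, with curves fitted and assigned curve classes.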
TGFb SMAD3 inh = qHTS for Inhibitors of TGF-b | HepG2 CAGA-GFP TGF-b/SMAD3 reporter, GFP fluorescence, 18 h; TGF-beta stimulated, 500 pg/mL final | Potency, µM (highest dose often 46.1 µM), for inactives: at the top dose activity, negative = inhibition, hits mostly inhibitors | actives 1.2% (n = 410,000) | AID 588855, 2011; further: on the % scale 0 is the no-effect control and ±100 the full control effect; nearly all actives have a fitted effect of over 65% in size
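First, reporter cells (HEPG2 CAGA-GFP) rested 2 h at 37 degrees C. Next, compounds were pinned in and TGF-beta added to 500 pg/mL final. After 18 h, GFP was imaged per cell and summed per well.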
ATXN2 expr inh = Primary qHTS for Inhibitors of ATXN expression. HEK-293 ATXN2-luciferase reporter, luminescence, 24 h. Potency, µM (series often up to 57 µM), for the others: at the highest dose activity change, negative = inhibition, most hits filed as inhibitors. actives 0.72% (n = 360,000). AID 1745845, 2022; further: on the % scale 0 is the no-effect control and ±100 the full control effect; nearly all actives have a fitted effect of over 55% in size
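qHTS (up to 57 uM final) was run with 24 h compound exposure of reporter cells at 37 °C. Each well was multiplexed: SteadyGlo luminescence measured ATXN2-luciferase expression after a fluorogenic Gly-Phe-AFC viability readout (25 uM final).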
S2 tox = Viability Counterscreen for Primary qHTS for Inhibitors of ATXN expression. S2 cells (HEK-293 line with an ATXN2-luciferase reporter) viability, CellTiter-Fluor protease fluorescence, 24 h. Potency, µM (doses to about 56.7 µM), hits mostly cytotoxic. AID 651635, 2014. actives 0.49% (n = 400,000); further: nearly all actives have a fitted effect of over 40% in size
HT1080NT lethal = qHTS for induction of synthetic lethality in tumor cells producing 2HG: qHTS for the HT-1080-NT fibrosarcoma cell line | actives 1.6% (n = 360,000) | Potency, µM (doses to about 46.1 µM), without a hit: at the top dose activity, negative = less viability, most hits filed as cytotoxic | HT-1080-NT fibrosarcoma viability, CellTiter-Glo ATP luminescence, 48 h;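 further: NT is the 2HG producing partner of a matched IDH1 knockdown line; 0% = DMSO-treated cells and -100% = media-only wells without cells; nearly all actives have a fitted effect of over 55% in size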
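Fibrosarcoma NT cells, 750 per well in 5% FBS RPMI, were exposed to compound for 48 hours. Viability: CellTiter-Glo luminescence.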
HepG2 viability = qHTS for Inhibitors of TGF-b: Cytotox Counterscreen | actives 0.76% (n = 410,000) | Potency, µM (highest dose often 46.1 µM), inactives show top-dose activity change, negative = cytotoxicity, usual class: cytotoxic | AID 588856, 2011 | HepG2 CAGA-GFP viability, ATP luminescence, 18 h
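HepG2 CAGA-GFP cells (1000/well, DMEM with 1% FBS) received compound, then TGF-beta at 500 pg/mL final, and were incubated 18 hours at 37 degrees C. Viability was read by CellTiter-Glo luminescence. Media-only wells were set as complete cell-killing and DMSO as no toxicity.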
The depositor's hits bear a star; i = inactive; ? = inconclusive; nt = no result given; [ ] = dose if it differs, or a comment. The call rests on the fitted dose curve; in most records, active means well fitted curve in the direction sought with a large enough effect; inconclusive means small, poorly fitted or top-dose-only effect, or another doubt; inactive means no such curve, though single readings can be large; an effect the other way counts as inactive or inconclusive. Potency means the concentration at half of the fitted maximal effect.

SMILES | HT1080 IDH1KD tx | TGFb SMAD3 inh | ATXN2 expr inh | S2 tox | HT1080NT lethal | HepG2 viability
Cc1nnc(N2CCN(C(=O)Nc3cc(F)ccc3F)CC2)c2nn(-c3ccc(Cl)cc3)c(C)c12 | nt | ? | -29% | i | nt | -9%
Cc1ccc(-c2nnc(Nc3cccc(O)c3)c3ccccc23)cc1S(=O)(=O)NCCO | -17% | 2% | -20% | i | -3% | -3%
CN(C)/[N+]([O-])=N/Oc1ccc([N+](=O)[O-])cc1[N+](=O)[O-] | nt | ? | nt | nt | nt | -90%
CCCCCOc1ccc(NC(=O)Cn2c(-c3nonc3N)nc3ccccc32)cc1 | nt | 1% | 2% | i | nt | -13%
C=CC(=O)Oc1ccc(N2Cc3ccccc3C2=O)cc1 | -6% | ? | nt | 32µM* | 1% | -42%
N[C@@H](C(=O)N[C@H]1C(=O)N2C(C(=O)O)=C(Cl)CC[C@H]12)c1ccccc1 | nt | nt | nt | i | nt | nt
COC(=O)c1c(OCc2cccnc2)cc(=O)n2c1CCN(C(=O)c1c3c(nn1C)CCCC3)CC2 | nt | nt | nt | i | nt | nt
Cc1ccc(C2=NN(S(=O)(=O)c3ccccc3)C(c3ccccc3O)C2)cc1 (stereo unspecified) | ? | -1% | nt | i | 18µM* | -113%
O=C(N/N=C/c1ccccc1O)C1SCCCS1 | 16µM* | ? | ? | i | ? | -41%
CCCCn1c(SCC(=O)Nc2nnc(C)s2)nc2c1c(=O)n(C)c(=O)n2C | -7% | -8% | 2% | i | 4% | 7%
CC1CCN(S(=O)(=O)c2ccc3c(c2)CCN3C(=O)Nc2ccccc2Br)CC1 | nt | nt | nt | nt | nt | 2%
COc1cc(-c2ccc3sc(-c4ccsc4)c(C#CCO)c3c2)cc(OC)c1OC | ? | 16µM* | 25µM* | ? | ? | -34%
Cc1cc(C)n2c(Nc3c(C)cccc3C)c(-c3ccccn3)nc2n1 | 18µM* | nt | ? | ? | ? | nt
CC(=O)Nc1nnc(CSCc2ccccc2F)s1 | 0% | 1% | 37% | i | -5% | 7.9µM*
CCN(c1ccc(Cl)cc1)S(=O)(=O)c1nnc(NC(=O)C2CCCCC2)s1 | nt | 0% | nt | nt | nt | 5%
COc1ccccc1N1CCN(C(=O)Cn2c(=O)n3nc(-c4cccc(C)c4)nc3c3ccccc32)CC1 | nt | 1% | 7% | i | nt | 0%
Cc1ccc(Cn2ccsc2=NC(=O)CCl)cc1 | 12µM* | ? | ? | 0.79µM* | 1µM* | -113%
COC(=O)C1=C(C)NC(C)=C(C(=O)OCCN(C)Cc2ccccc2)C1c1cccc([N+](=O)[O-])c1 (stereo unspecified) | ? | -25% | ? | 22µM* | -28% | -52%
Oc1c(CN2CCc3ccccc3C2)cc(Cl)c2cccnc12 | ? | 5.6µM* | 5.6µM* | 4µM* | ? | -56%
Cc1ccc(CNC(=O)c2cccn2-c2nnc(N3CCCCC3)s2)cc1 | nt | 7.9µM* | nt | nt | nt | -39%
CCCCNC(=O)c1cc2c(=O)n(CC)c3ccccc3c2s1 | ? | 13% | -12% | i | 24% | -14%
CC(C)Cc1nc2cc(NS(=O)(=O)N(C)C)cc(C(=O)N3CC4(C)CC3CC(C)(C)C4)c2n1C (stereo unspecified) | nt | nt | nt | i | nt | nt
